# Measured values taken from PubChem BioAssay (NCATS).
# Results filed as inconclusive are left out. Unmarked numbers belong to inactive results. Calls of active or inactive are those of the source. Calls come from the whole dose curve; as a rule, active = well fitted cell-killing curve with a large enough effect; inconclusive = small, poorly fitted or top-dose-only effect, or effect the other way; inactive = no such curve, though single readings can be large or run the other way.
# Experiment: Quantitative highthroughput screen to assess conditional lethalithy of SEM cells grown in RPMI1640 with unreated serum (RPMI+s) (AID 1963883); note: nearly all actives have a fitted effect of over 35% in size
# Details: SEM B-ALL cells, CellTiter-Glo viability, 48 h; series mostly up to 45.8 µM; viability: at the top concentration
# Description: Assay Provider: Jason Cantor Ph.D.
# Department of Biochemistry
# University of Wisconsin-Madison, Madison, WI, USA
# Chemical screening studies have identified drug sensitivities across hundreds of cancer cell lines but most putative therapeutics fail to translate. Discovery and development of drug candidates in models that more accurately reflect nutrient levels in human blood is a major challenge. Here we performed high-throughput screens in conventional versus Human Plasma-Like Medium (HPLM) to identify compounds that were "missed" when screening using the artificial culture condition. Sets of conditional anticancer compounds spanned phases of clinical development and included non-oncology drugs were assessed. […] We also traced conditional phenotypes for several chemotherapeutics to availability of HPLM-specific metabolites and confirmed others for compounds whose reported targets are encoded by nonessential genes. Our findings establish generalizable strategies for exploiting conditional lethality in HPLM to reveal therapeutic candidates and mechanisms of action in cancer cells.
# Described herein are the results of each viability screens against three cell lines: NOMO1 (an acute myeloid leukemia cell line); P12-Ichikawa (a T-cell acute lymphoblastic leukemia); and SEM (a B-cell ALL). Each assay was screened using 3 different cell culture media: homemade human plasma-Like medium with 10% dialyzed fetal bovine serum (HPLM+ds); RPMI1640 with 10% untreated FBS and 5mM glucose (RPMI+s); and RPMI1640 with 10% dialyzed fetal bovine serum and 5 mM glucose (RPMI+ds).
# PROTOCOL TABLE (as described by Inglese J, Shamu CE and Guy RK. 2007)
# SEQUENCE No. (e.g., 1, 2, 3, etc.); […] (e.g., Cells, Incubation, Reagent, etc.); VALUE and DESCRIPTION.
# 1; Cells; 5 uL; white, solid bottom 1536-well Greiner assay plate.
# 2; Compounds; 23 nL; Kalypsis pin tool (Wako USA) equipped with a 1536-well pin head to transfer to the assay plates.
# 3; Incubation; 48 hours; 37C incubation.
# 4; Reagent; 3 uL; CellTiter Glo (Promega).
# 5; Incubation; 5 min, room temperature
# 6; Detection; Luminescence, Viewlux PerkinElmer.
# NOTES (numbers refer to Sequence numbers above)
# 1. Briefly, 5 ul of cell reagent was dispensed using a Multidrop Combi Dispenser. The NOMO1 and SEM cells were plated at 500 cells/well and the P12-Ichikawa line at 1000 cells/well.
# 2. After seeding the cells, 23 nL of MIPE 4.1 library compounds (in DMSO) were added to each plate using a Kalypsys 1536 Pintool dispenser. Bortezomib at final concentration of […] and DMSO were added to each plate as positive and negative controls respectively. For each screen, MIPE 4.1 compounds were added over an eleven-point concentration range […] in 3-fold dilutions.
# 3. Each plate was covered with a stainless steel gasketed lid to prevent evaporation and incubated for 48 hour at 37C, 95% relative humidity, and 5% CO2.
# 4-5. Three microliter CellTilter-GloTM luminescent substrate mix (Promega) reagent was added to the assay plate and incubated at room temperature for 5 min.
# 6. The luminescence signal was measured using a ViewLux (PerkinElmer) multiplate reader with a 2 second exposure time per plate. Data for each compound were normalized as percent viability such that measurements for DMSO and the empty well controls in each plate were defined as 100% and 0%, respectively.
# Potency is the fitted concentration of half-maximal effect.
Structure (SMILES),Potency,viability
Cc1[nH]nc2ccc(-c3cncc(OC[C@@H](N)Cc4ccccc4)c3)cc12,2.09 µM (active),
O=C(O)Cn1nnc(-c2cc(N3CCC(Oc4cc(F)ccc4Br)CC3)no2)n1,,82.7%
c1cc(-c2sc(-c3ccncc3)c(-c3ccncc3)c2-c2ccncc2)ccn1,2.35 µM (active),
CC(=O)[C@H]1CC[C@H]2[C@@H]3CC=C4C[C@@H](O)CC[C@]4(C)[C@H]3CC[C@]12C,,107%
CC(C=CC1=C(C)CCCC1(C)C)=CC=CC(C)=CC(=O)Nc1ccc(O)cc1,6.05 µM (active),
Cn1c(=O)c(F)c(Nc2ccc(I)cc2F)c2c(=O)n(C[C@@H](O)CO)cnc21,6.62 µM (active),
Nc1nc(N)c2nc(CNc3ccc(C(=O)NC(CCC(=O)O)C(=O)O)cc3)cnc2n1 (stereo not given),0.0418 µM (active),
O=C(Nc1cccnc1)N1CCC(Cc2cccc(Oc3ccc(C(F)(F)F)cn3)c2)CC1,2.96 µM (active),
CCC1=C(C)CN(C(=O)NCCc2ccc(S(=O)(=O)NC(=O)NC3CCC(C)CC3)cc2)C1=O (stereo not given),,103%
C1Cc2[nH]nc(-c3nn[nH]n3)c2C1,,101%
C[C@@H]1CCO[C@H]2Cn3cc(C(=O)NCc4ccc(F)cc4F)c(=O)c(O)c3C(=O)N12,,92.9%
COc1cc(Cl)cn2c(-c3cccc(NC4CNC4)n3)cnc12,,71.6%
CNC(=O)c1nn(C)c2c1C(C)(C)Cc1cnc(Nc3ccc(N4CCN(C)CC4)cc3)nc1-2,0.372 µM (active),
CC(C)c1cc(-c2n[nH]c(=O)n2-c2ccc3c(ccn3C)c2)c(O)cc1O,0.059 µM (active),
Cc1ccc(C(=O)Nc2ccc(S(=O)(=O)O)c3cc(S(=O)(=O)O)cc(S(=O)(=O)O)c23)cc1NC(=O)c1cccc(NC(=O)Nc2cccc(C(=O)Nc3cc(C(=O)Nc4ccc(S(=O)(=O)O)c5cc(S(=O)(=O)O)cc(S(=O)(=O)O)c45)ccc3C)c2)c1,4.69 µM (active),
C[C@@H]1[C@H](O)[C@@H](C)C=CC=CC=CC=CC=CC=CC=C[C@H](O[C@@H]2O[C@H](C)[C@H](O)[C@H](N)[C@@H]2O)C[C@@H]2O[C@](O)(C[C@@H](O)C[C@@H](O)[C@H](O)CC[C@@H](O)C[C@@H](O)CC(=O)O[C@H]1C)C[C@H](O)[C@@H]2C(=O)O,,102%
COc1ccnc2[nH]cc(C(=O)C(=O)N3CCN(C(=O)c4ccccc4)C[C@@H]3C)c12,,97.6%
CCCCCN=C(N)NN=Cc1c[nH]c2ccc(OC)cc12,11.8 µM (active),
N=c1ccn2c(n1)O[C@H]1[C@@H](O)[C@@H](CO)O[C@H]12,0.132 µM (active),
C=CC1=C(C(=O)O)N2C(=O)[C@@H](NC(=O)C(=NO)c3csc(N)n3)[C@H]2SC1,,99.2%

Structure (SMILES),Potency,viability
Cc1c(NC(=O)OC[C@@H]2COCCN2)cn2ncnc(Nc3ccc4c(cnn4Cc4cccc(F)c4)c3)c12,9.35 µM (active),
Cn1cc(C2=C(c3c4n(c5ccccc35)CCC(CN)C4)C(=O)NC2=O)c2ccccc21 (stereo not given),10.5 µM (active),
CCC(=O)O[C@]1(C(=O)CO)CC[C@H]2[C@@H]3CCC4=CC(=O)CC[C@]4(C)[C@@H]3CC[C@@]21C,0.743 µM (active),
CCN1CCC(n2cc(CNc3cc(Cl)c4ncc(C#N)c(Nc5ccc(F)c(Cl)c5)c4c3)nn2)CC1,3.32 µM (active),
CCOc1cc(N2CCC(O)CC2)ccc1Nc1ncc2c(n1)N(C)c1ccccc1C(=O)N2C,16.6 µM (active),
Cn1cc(CNCC2CCN(c3ncc(C(=O)NO)cn3)CC2)c2ccccc21,0.148 µM (active),
CC1CCN(c2cc(N3CCN(C)CC3)ccc2NC(=O)c2cc(C#N)c[nH]2)CC1,,79.5%
CC(C)C[C@H](NC(=O)[C@@H](NC(=O)c1cccc(-c2ccccc2)n1)[C@@H](C)O)B(O)O,0.0132 µM (active),
O=C(NCc1ccncc1)C12C[C@H]3C[C@@H](C1)CC(c1ccc(Cl)cc1)(C3)C2,7.43 µM (active),
COc1ccc(-n2c(C)c([N+](=O)[O-])c3ccc(O)cc32)cc1,,99.5%
C1CCC(C(CC2CCCCN2)C2CCCCC2)CC1 (stereo not given),11.8 µM (active),
O=C(c1cncc(Br)c1)N1CCC(N2CCCC2)CC1,,79.8%
CN(C[C@@H]1COCCO1)S(=O)(=O)Nc1ccc2ccc3ncc(-c4cnn(C)c4)cc3c(=O)c2c1,0.418 µM (active),
NS(=O)(=O)c1cc2c(cc1Cl)NC(C(Cl)Cl)NS2(=O)=O (stereo not given),,96.2%
Cc1nc(C(=O)NCC(=O)O)c(O)c2ccc(Oc3ccccc3)cc12,,101%
CCOC(=O)N1CCN([N+]([O-])=NOc2ccc([N+](=O)[O-])cc2C#N)CC1,1.05 µM (active),
CC(=O)NCCC(=O)N[C@@H](CCC(N)=O)C(=O)N[C@@H](CO)C(=O)N[C@@H](CCC(N)=O)C(=O)N[C@@H](CCC(N)=O)C(=O)N[C@H](C(=O)N[C@@H](Cc1ccccc1)C(=O)N[C@]1(C)CCCCCCC=CCCC[C@@](C)(C(=O)N[C@@H](CCC(N)=O)C(=O)N[C@@H](CC(N)=O)C(N)=O)NC(=O)[C@H](CC(C)C)NC(=O)[C@H](CC(C)C)NC(=O)[C@@H](CCCNC(=N)N)NC(=O)[C@H](Cc2c[nH]c3ccccc23)NC(=O)[C@H](CC(C)C)NC(=O)[C@H](CC(N)=O)NC1=O)[C@H](C)O,0.833 µM (active),
O=C(C=CC#Cc1cccc(NS(=O)(=O)c2ccccc2)c1)NO,2.96 µM (active),
Cn1c(Nc2ccc(C(F)(F)F)cc2)nc2cc(Oc3ccnc(-c4ncc(C(F)(F)F)[nH]4)c3)ccc21,4.69 µM (active),
CCCCc1oc2ccccc2c1C(=O)c1cc(I)c(OCCN(CC)CC)c(I)c1,,91.2%
